In PubChem BioAssay AID652115 (Broad Institute, 2013) one finds inhibition data, which are given here for 71 compounds.

In all, about 330,000 compounds went through this assay and about 3,800 (1.2%) were called active. The full list was thinned out, with actives kept by preference. A number with no mark means an inactive call. Cut-off read from the data, not from the text of the source: active = inhibition above about 15%; inconclusive = no clear call, values can overlap the other calls; inactive = below that.

NAD-dependent protein deacylase sirtuin-5, mitochondrial (Homo sapiens), sequence (Q9NXA8 whole entry, looked up): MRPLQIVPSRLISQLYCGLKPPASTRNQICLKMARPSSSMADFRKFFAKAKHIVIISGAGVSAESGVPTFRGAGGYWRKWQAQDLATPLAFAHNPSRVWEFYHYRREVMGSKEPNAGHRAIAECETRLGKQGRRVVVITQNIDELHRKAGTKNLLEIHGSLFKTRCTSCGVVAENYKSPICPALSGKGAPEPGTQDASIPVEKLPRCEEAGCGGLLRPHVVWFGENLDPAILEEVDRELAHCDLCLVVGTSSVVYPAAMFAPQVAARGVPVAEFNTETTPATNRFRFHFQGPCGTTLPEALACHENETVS

This experiment addresses NAD-dependent protein deacylase sirtuin-5, mitochondrial (Homo sapiens) (UniProt Q9NXA8). Put plainly: blockers of sirtuin-5 deacylase activity – biochemical, fluorescence imaging, single point, set 5, primary screen (AID 652115). As to conditions: Purified SirT5, succinyl-peptide AMC, trypsin-coupled fluorescence; at 15 µM; hits give high values.
As to `C[C@@H]1CN([C@H](C)CO)C(=O)c2cc(NC(=O)NC3CCCCC3)ccc2O[C@@H](C)CCCCO[C@H]1CN(C)C(=O)Nc1ccccc1`, the inhibition is 3.67%.

For `Oc1cccc2cc(-c3ccncc3)cnc12`, the inhibition is -0.877%.

As for `COCC#Cc1cnc2c(c1)C(=O)N([C@@H](C)CO)C[C@@H](C)[C@@H](CN(C)S(=O)(=O)c1cccc(OC)c1)O2`, the inhibition was -3.81%.

In the case of `C[C@@H]1CN([C@H](C)CO)S(=O)(=O)c2ccc(C#CCC3CCCC3)cc2O[C@H]1CN(C)C(=O)CC1CC1`, the inhibition is 9.26%.

Consider `C[C@H](CO)N1C[C@H](C)[C@@H](CN(C)Cc2ccc(-c3ccccc3)cc2)Oc2ccc(NC(=O)CCC(F)(F)F)cc2CC1=O`, for which the inhibition was 16.8% (active).

With `C[C@H](CO)N1C[C@H](C)[C@H](CN(C)C(=O)Nc2ccc(F)cc2)OCCCC[C@H](C)Oc2ccc(NC(=O)CCC(F)(F)F)cc2C1=O`, the inhibition was -0.898%.

Take `COc1cccc(S(=O)(=O)Nc2ccc3c(c2)C(=O)N(C)C[C@@H](OC)[C@@H](C)CN[C@@H](C)CO3)c1`: the inhibition is 5.28%.

In the case of `COc1ccc(CN(C)C[C@H]2Oc3c(NS(=O)(=O)c4ccc(C)cc4)cccc3C(=O)N([C@@H](C)CO)C[C@@H]2C)cc1`, the inhibition was -2.22%.

Take `COc1ccccc1-c1nnc(NC(=O)c2ccc3ncsc3c2)o1`: the inhibition was 20.5% (active).

As to `Cc1ccc(-c2cnc3c(c2)C(=O)N([C@H](C)CO)C[C@H](C)[C@@H](CN(C)C(=O)c2cccc(F)c2)O3)cc1`, the inhibition is -11.3%.

For the compound `O=C(C[C@@H]1CC[C@H](NC(=O)Nc2ccc3c(c2)OCO3)[C@H](CO)O1)NCc1ccccc1`, the inhibition is -2.1%.

As to `C=C1c2c(Cl)ccc(O)c2C(O)=C2C(=O)[C@]3(O)C(O)=C(C(N)=O)C(=O)[C@@H](N(C)C)[C@@H]3[C@@H](O)C12` (stereo partly specified), the inhibition was 35.9% (active).

Turning to `O=C(C[C@H]1CC[C@H]2[C@@H](COC[C@@H](O)CN2C(=O)Nc2ccc(C(F)(F)F)cc2)O1)NC1Cc2ccccc2C1`, the inhibition was -1.39%.

`Cc1nn(CC(=O)Nc2ccc(F)cc2)c(=O)c2ccccc12`: the inhibition was -1.48%.

On to `COCc1cc(N2CCN(C(=O)OC(C)(C)C)C[C@@H]2C)ccc1N1CCN(Cc2ccccc2)[C@H](C)C1`, for which the inhibition is -1.86%.

`CCCNC(=O)Nc1ccc2c(c1)C(=O)N(C)C[C@H](OC)[C@H](C)CN(Cc1cccnc1)[C@@H](C)CO2`: the inhibition is 0.086%.

`CN(Cc1ccccc1F)C[C@H]1[C@@H](c2ccccc2)[C@@H](CO)N1S(C)(=O)=O`: the inhibition was 0.402%.

Take `Cc1ccc(C(=O)NCC(=O)NC2CC2)cc1`: the inhibition is -1.54%.

On to `O=C(NC1CCCCC1)N1CC2(C1)[C@@H](c1ccccc1)[C@@H](CO)N2CC1CCOCC1`, for which the inhibition was -5.9%.

Regarding `O=C(N/N=C/c1ccco1)c1ccc(NC(=O)C2CC2)cc1`, the inhibition was 0.297%.

As to `C=C(C)COc1ccc(-c2ncncc2-c2ccc(OC)cc2)c(O)c1`, the inhibition was 24.8% (active).

Turning to `Cn1cnc(S(=O)(=O)N2C[C@H](O)COC[C@@H]3O[C@H](CC(=O)NC4Cc5ccccc5C4)CC[C@H]32)c1`, the inhibition was 1.91%.

In the case of `C(=N\Nc1ccc2ccccc2n1)/c1ccc2c(c1)OCO2`, the inhibition is 15.4% (active).

As for `O=C(Nc1ccccc1F)N1C[C@@H]2[C@H](c3ccccc31)[C@@H](CO)N2C(=O)Nc1ccccc1`, the inhibition is -0.735%.

As to `CN(C)C(=O)C[C@@H]1CC[C@@H](NC(=O)NC2CCCC2)[C@@H](CO)O1`, the inhibition was 1.11%.

For the compound `O=C(C[C@@H]1C[C@H]2c3cc(NS(=O)(=O)c4ccc(F)cc4)ccc3O[C@H]2[C@@H](CO)O1)NCc1ccccc1F`, the inhibition is 2.14%.

For the compound `C[C@@H]1CN([C@@H](C)CO)S(=O)(=O)c2ccc(C#CCN(C)C)cc2O[C@@H]1CN(C)C(=O)CC1CC1`, the inhibition is 1.11%.

Take `Cc1ccc(SCCC(=O)Nc2cc(C)on2)cc1`: the inhibition is -2.48%.

Turning to `C[C@@H]1CN([C@H](C)CO)S(=O)(=O)c2ccc(C#CC3CCCC3)cc2O[C@@H]1CN(C)C(=O)Cc1ccncc1`, the inhibition is 6.26%.

On to `C[C@@H]1CN([C@H](C)CO)C(=O)Cc2cc(NC(=O)Cc3cn(C)c4ccccc34)ccc2O[C@@H]1CN(C)S(=O)(=O)c1ccccc1`, for which the inhibition is 0.96%.

On to `Cc1ccc(C)c(NC(=O)c2ccc3nccnc3c2)c1`, for which the inhibition is 0.033%.

As for `C/C(=N\Nc1nncc2ccccc12)c1ccc(Cl)c([N+](=O)[O-])c1`, the inhibition is 2.12%.

Regarding `O=C(C[C@H]1C=C[C@H](NC(=O)Nc2ccccc2F)[C@@H](CO)O1)NCc1ccc(Cl)cc1`, the inhibition was -6.94%.

As for `CC(C)CC#Cc1cnc2c(c1)C(=O)N([C@H](C)CO)C[C@H](C)[C@H](CN(C)CC1CCOCC1)O2`, the inhibition is 23% (active).

Turning to `CC(=O)N1[C@@H](CO)[C@@H](c2ccc(C3=CCCC3)cc2)C12CN(C(=O)C1CC1)C2`, the inhibition was 3.6%.

As to `COCC(=O)Nc1ccc2c(c1)OC[C@@H](C)N(Cc1ccccn1)C[C@H](C)[C@@H](OC)CN(C)C2=O`, the inhibition is -1.91%.

`Cc1cc([N+](=O)[O-])ccc1NC1CCCC1`: the inhibition is 21.2% (active).

For `CCCNC(=O)N1[C@H](CO)[C@@H](c2ccc(-c3ccc(C(=O)N(C)C)cc3)cc2)[C@@H]1C#N`, the inhibition is 5.61%.

`CO[C@@H]1CC[C@H]2CCN(C)C(=O)[C@@H](C)CN(C)C(=O)c3cccc(C#N)c3OC[C@@H]1O2`: the inhibition is -2.44%.

As for `CC(=O)NCc1ccc(-c2csc(NC(=O)CCCc3nc4ccccc4c(=O)[nH]3)n2)cc1`, the inhibition is -2.85%.

For the compound `CCNC(=O)C[C@@H]1CC[C@@H]2[C@H](COc3ccc(NC(=O)Nc4cccc(C)c4)cc3C(=O)N2C)O1`, the inhibition is -1.08%.

`O=C(Cc1cccnc1)N[C@H]1CC[C@H](CCn2cc(-c3ccccc3F)nn2)O[C@H]1CO`: the inhibition is -1.27%.

With `COCC(=O)Nc1ccc2c(c1)C(=O)N(C)C[C@@H](OC)[C@H](C)CN(C(=O)c1cccnc1)[C@H](C)CO2`, the inhibition is 5.23%.

For the compound `Cc1noc(C)c1S(=O)(=O)N(C)C[C@H]1Oc2ccc(NC(=O)C3CC3)cc2C(=O)N([C@H](C)CO)C[C@@H]1C`, the inhibition is 20.9% (active).

Turning to `CN(C)CC(=O)N1[C@@H](C#N)[C@@H](c2ccccc2-c2ccccc2F)[C@@H]1CO`, the inhibition was -0.215%.

Regarding `Cc1cc([N+](=O)[O-])ccc1NS(=O)(=O)c1ccccc1`, the inhibition is 4.53%.

As for `CC(C)CCC(C)NC(=O)c1ccc2nccnc2c1` (stereo unspecified), the inhibition is 7.36%.

For `CN(C)[C@@H]1C(=O)C(C(N)=O)=C(O)[C@@]2(O)C(=O)C3=C(O)c4c(O)ccc(Cl)c4[C@@H](O)[C@H]3C[C@@H]12`, the inhibition was 6.39%.

`C[C@H](CO)N1C[C@H](C)[C@H](CN(C)Cc2ccc(C(=O)Nc3ccccc3N)cc2)Oc2c(NC(=O)Nc3ccccc3)cccc2C1=O`: the inhibition was -0.83%.

Take `CCCC#Cc1ccc([C@H]2[C@@H](CO)N3CCCCN(S(=O)(=O)Cc4ccccc4)C[C@H]23)cc1`: the inhibition was 37.3% (active).

As to `CN(C)C(=O)[C@@H]1[C@@H](CO)[C@@H]2Cn3c(ccc(-c4ccncc4)c3=O)[C@H]1N2C(=O)NC1CCCC1`, the inhibition is -68%.

For the compound `CC(=O)N(C)C[C@H]1Oc2ncc(-c3cccc(F)c3)cc2C(=O)N([C@@H](C)CO)C[C@H]1C`, the inhibition is 25.3% (active).

As for `C[C@@H]1CN([C@@H](C)CO)C(=O)c2cccc(NC(=O)c3cnccn3)c2O[C@H]1CN(C)Cc1ccc(C(=O)O)cc1`, the inhibition was -1.49%.

Take `C[C@@H](NC(=O)C[C@H]1C[C@H]2c3cc(NC(=O)C4CCOCC4)ccc3O[C@H]2[C@@H](CO)O1)c1ccccc1`: the inhibition is -0.41%.

`C[C@@H](O)C#Cc1ccc2c(c1)O[C@@H](CN(C)Cc1cccnc1)[C@@H](C)CN([C@@H](C)CO)S2(=O)=O`: the inhibition is -2.24%.

`COc1cccc(C#Cc2ccc3c(c2)[C@H]2[C@H](CCN2C(=O)CC2CC2)[C@H](CO)N3)c1`: the inhibition was 0.183%.

With `CN1c2ccc(Br)cc2[C@@H]2[C@@H](CCN2C(=O)Cc2ccccc2)[C@@H]1CO`, the inhibition is 0.309%.

`CC(C)(C)OC(=O)Nc1ccc([C@@H](NC(=O)OC(C)(C)C)C(=O)OC(C)(C)C)cc1`: the inhibition was 4.38%.

`C[C@H]1CN([C@@H](C)CO)C(=O)c2cccc(NC(=O)Nc3ccc(C(F)(F)F)cc3)c2O[C@H]1CN(C)C(=O)NC1CCCCC1`: the inhibition was 2.24%.

For `C[C@H]1CN([C@@H](C)CO)C(=O)c2cc(C3=CCCCC3)cnc2O[C@@H]1CN(C)C(=O)c1ccc(F)cc1`, the inhibition was 1.19%.

For the compound `C[C@@H]1CN([C@H](C)CO)C(=O)c2cccc(NC(=O)Nc3ccccc3)c2O[C@@H]1CN(C)C(=O)NC1CCCCC1`, the inhibition was 3.35%.

Turning to `O=C(C[C@@H]1C=C[C@@H](NC(=O)C2CCC2)[C@H](CO)O1)NCC1CC1`, the inhibition was -2.09%.

In the case of `C[C@H]1CN([C@@H](C)CO)C(=O)Cc2cc(NS(=O)(=O)c3ccccc3)ccc2O[C@H]1CN(C)Cc1ccc(C(=O)Nc2ccccc2N)cc1`, the inhibition is 18.7% (active).

For `COc1ccc(NC(=O)N[C@@H]2CC[C@H](CCn3cc(-c4ccc(OC)cc4)nn3)O[C@@H]2CO)cc1`, the inhibition was 31.3% (active).

For the compound `Cc1nnc(NC(=O)c2ccc3nccnc3c2)s1`, the inhibition was 16.3% (active).

Turning to `CCCC#Cc1ccc([C@H]2[C@H](CO)N3CCCCN(S(=O)(=O)CC)C[C@@H]23)cc1`, the inhibition is -5.72%.

As to `COCC(=O)N1CC(=O)N2[C@H](C1)[C@H](c1ccc(C#CC3CCCCC3)cc1)[C@@H]2CO`, the inhibition is -2.8%.

For the compound `COc1ccccc1S(=O)(=O)N1CC[C@@H]2[C@H]1c1cc(-c3ccccc3)ccc1N[C@@H]2CO`, the inhibition is 2.02%.

`COc1ccc(OC)c(-n2c(=S)[nH]c3cc(C(=O)N4CCCCC4)ccc3c2=O)c1`: the inhibition was -0.433%.

Take `COC(=O)c1ccc(CSc2nnc(N)s2)o1`: the inhibition is 16% (active).

For the compound `CN(c1ccccc1)S(=O)(=O)c1ccc(C(=O)NCCc2ccccc2)cc1`, the inhibition was -1.73%.
